# Literature values, collected in PubChem BioAssay AID977611.
# The whole screen tested about 3,900 compounds, of which about 3,900 (100%) were called active. The limit is not given here; nearly all actives have Kd up to about 4200 µM. So high a share suggests a set chosen from earlier hits. This is one part of the list. Non-standard residues stand in square brackets, D forms with d. Square brackets hold non-standard residues; d marks the D form. Residues, ends and D or L forms follow the SMILES beside them. Peptide text beside a SMILES is read from it. *: point of attachment. Lys(Me3) = C[N+](C)(C)CCCC[C@H](N)C(=O)O; Orn(CH(NH2)2) = NC(N)NCCC[C@H](N)C(=O)O; For = O=C*
# Experiment: PubChem AID 977611
# Details: PDB protein-ligand complexes, literature Kd
smiles,measurement,setting,value
Cc1ccc(-c2cc3c(NC[P+](O)(O)O)ncnc3s2)cc1,Kd,"protein: Farnesyl pyrophosphate synthase, human FPPS, PDB entry 4lph",9.2 µM (active)
Cc1ccc(-c2cc3c(NC([P+](O)(O)O)[P+](O)(O)O)ncnc3s2)cc1,Kd,"protein: Farnesyl pyrophosphate synthase, human FPPS, PDB entry 4lpg",55.6 µM (active)
N#Cc1c(Oc2ccc(F)c(NC(=O)Cc3cccc(C(F)(F)F)c3)c2)ccc2nc(NC(=O)C3CC3)sc12,Kd,"protein: Serine/threonine-protein kinase B-raf, PDB entry 4ksp",0.0016 µM (active)
O=C(c1ccccc1)N(O)CC[C@@H](c1ccc(Cl)c(Cl)c1)[P+](O)(O)O,Kd,"protein: 1-DEOXY-D-XYLULOSE 5-PHOSPHATE REDUCTOISOMERASE, PDB entry 3zhx",0.21 µM (active)
O=C(c1ccccc1Cn1cncn1)N(O)CC[C@@H](c1ccc(Cl)c(Cl)c1)[P+](O)(O)O,Kd,"protein: 1-DEOXY-D-XYLULOSE 5-PHOSPHATE REDUCTOISOMERASE, PDB entry 3zi0",0.04 µM (active)
O=C(c1ccccc1Nc1cccc(C(F)(F)F)c1)N(O)CC[C@@H](c1ccc(Cl)c(Cl)c1)[P+](O)(O)O,Kd,"protein: 1-DEOXY-D-XYLULOSE 5-PHOSPHATE REDUCTOISOMERASE, PDB entry 3zhz",0.09 µM (active)
CC(C)C[C@H](NC(=O)[C@H](CC(=O)O)NC(=O)CNC(=O)[C@H](CCCN=C(N)N)NC(=O)CNC(=O)[C@H](Cc1cnc[nH]1)NC=O)C(=O)NCC(=O)N[C@@H](CCCN=C(N)N)C(=O)N[C@@H](CC(C)C)C(=O)N[C@@H](CCCCN)C(=O)N[C@@H](CCCCN)C(N)=O (For-HGRGDLGRLKK-NH2),Kd,"protein: Integrin alpha V beta 6, PDB entry 4um9",0.0085 µM (active)
CC(C)C[C@H](NC(=O)[C@H](Cc1cnc[nH]1)NC(=O)[C@H](CO)NC(=O)[C@H](CO)NC(=O)[C@H](Cc1cnc[nH]1)NC(=O)[C@H](C)NC(=O)[C@@H](N)CCCN=C(N)N)C(=O)N[C@@H](CCCCN(C)C)C(=O)N[C@@H](CO)C(=O)N[C@@H](CCCCN)C(=O)N[C@@H](CCCCN)C(=O)NCC(=O)N[C@@H](CCC(N)=O)C(=O)N[C@@H](CO)C(=O)N[C@H](C(=O)O)[C@@H](C)O,Kd,"protein: Tumor suppressor p53-binding protein 1, 53BP1 tandem Tudor domains, PDB entry 2mwo",20 µM (active)
CSCC[C@H](NC(=O)[C@H](CC(C)C)NC(=O)[C@H](CCCCN(C)C)NC(=O)[C@H](CCCCN)NC(=O)[C@H](Cc1cnc[nH]1)NC(=O)[C@H](CCCN=C(N)N)NC(=O)[C@H](CO)NC(=O)[C@@H](NC(=O)[C@@H](N)CO)[C@@H](C)O)C(=O)N[C@@H](Cc1ccccc1)C(=O)N[C@@H](CCCCN)C(=O)N[C@H](C(=O)O)[C@@H](C)O,Kd,"protein: Tumor suppressor p53-binding protein 1, 53BP1 tandem Tudor domains, PDB entry 2mwp",0.9 µM (active)
CC(C)C[C@H](NC(=O)[C@@H](NC(=O)[C@H](CCCC[N+](C)(C)C)NC(=O)[C@H](CCCNC(N)N)NC(=O)[C@@H](N)Cc1cnc[nH]1)C(C)C)C(=O)N[C@@H](CCCNC(N)N)C(=O)O (H-H[Orn(CH(NH2)2)][Lys(Me3)]VL[Orn(CH(NH2)2)]-OH),Kd,"protein: Polycomb protein EED, PDB entry 3jpx",235 µM (active)
CC(C)C[C@H](NC(=O)[C@@H](NC(=O)[C@@H](CCCC[N+](C)(C)C)NC(=O)[C@H](CCCNC(N)N)NC(=O)[C@H](Cc1cnc[nH]1)NC(=O)[C@@H](N)CCCNC(N)N)C(C)C)C(=O)N[C@@H](CCCNC(N)N)C(=O)O,Kd,"protein: JMJD2A-tudor, PDB entry 2qqs",0.4 µM (active)
CC(C)C[C@H](NC(=O)[C@@H](NC(=O)[C@H](CCCC[N+](C)(C)C)NC(=O)[C@H](CCCNC(N)N)NC(=O)[C@H](Cc1cnc[nH]1)NC(=O)[C@@H](N)CCCNC(N)N)C(C)C)C(=O)N[C@H](C=O)CCCNC(N)N (H-[Orn(CH(NH2)2)]H[Orn(CH(NH2)2)][Lys(Me3)]VL[Orn(CH(NH2)2)]-aldehyde),Kd,"protein: Polycomb protein EED residues 77-441, PDB entry 3ij1",20 µM (active)
CN(C)c1ccc(C(c2ccc(O)cc2)c2ccc(N(C)C)cc2)cc1,Kd,"protein: Immunoglobulin lambda variable domain L5(L89S), PDB entry 4k3h",0.14 µM (active)
CN(C)c1ccc(C(c2ccc(N(C)C)cc2)c2ccc(N(C)C)cc2)cc1,Kd,"protein: Putative regulatory protein, PDB entry 3vw1",21.2 µM (active)
Nc1ccc2[nH]c(=O)c3ccccc3c2c1,Kd,"protein: Putative ADP-ribosyltransferase Certhrax, PDB entry 4fk7",5.8 µM (active)
Nc1ncnc2c1ncn2[C@@H]1O[C@H](CO[P+](O)(O)OS(O)(O)O)[C@@H](O)[C@H]1O,Kd,"protein: Adenylyl-sulfate kinase 1, chloroplastic, PDB entry 4fxp",80.4 µM (active)
Nc1ncnc2c1ncn2[C@@H]1O[C@H](CO[P+](O)(O)O)[C@@H](O)[C@H]1O[C@H]1O[C@H](CO[P+](O)(O)O)[C@@H](O)[C@H]1O,Kd,"protein: E3 ubiquitin-protein ligase RNF146 RNF146(RING-WWE), PDB entry 4qpl",0.039 µM (active)
Nc1ncnc2c1ncn2[C@@H]1O[C@H](CO)[C@@H](O[P+](O)(O)OC[C@H]2O[C@@H](n3ccc(=O)[nH]c3=O)[C@H](O)[C@@H]2O)[C@H]1O,Kd,"protein: Poly(A) RNA polymerase protein cid1, PDB entry 4nku",21.3 µM (active)
Nc1ncnc2c1ncn2[C@@H]1O[C@H](CO[P+](O)(O)O[P+](O)(O)N[P+](O)(O)O)[C@@H](O)[C@H]1O,Kd,"protein: INOSITOL-PENTAKISPHOSPHATE 2-KINASE, PDB entry 4axd",37 µM (active)
same,Kd,"protein: N-acetylhexosamine 1-phosphate kinase NahK, PDB entry 4ock",8.3 µM (active)
same,Kd,"protein: N-acetylhexosamine 1-phosphate kinase NahK, PDB entry 4ocv",8.3 µM (active)
same,Kd,"protein: Osmolarity sensor protein EnvZ, Histidine kinase, PDB entry 4kp4",6.8 µM (active)
NC(=O)C1=CN([C@H]2O[C@H](CO[P+](O)(O)O[P+](O)(O)OC[C@H]3O[C@@H](n4cnc5c(N)ncnc54)[C@H](O)[C@@H]3O)[C@@H](O)[C@H]2O)C=CC1,Kd,"protein: Redox-sensing transcriptional repressor rex, PDB entry 3wgg",39.9 µM (active)
Nc1ncnc2c1ncn2[C@@H]1O[C@H](CO[P+](O)(O)O[P+](O)(O)O[P+](O)(O)O)[C@@H](O)[C@H]1O,Kd,"protein: ADENYLATE CYCLASE TYPE 10, PDB entry 4usw",2030 µM (active)
same,Kd,"protein: Chaperone protein DnaK (N432M,Q433G,S434G mutation), PDB entry 4jn4",1.38 µM (active)
same,Kd,"protein: Hsp70 CHAPERONE DnaK (N432M,Q433G,S434G mutation), PDB entry 4jne",1.38 µM (active)
same,Kd,"protein: Nitrogen regulatory protein P-II hmGlnK2, PDB entry 4ozn",4 µM (active)
same,Kd,"protein: Protein hfq, PDB entry 3qo3",0.125 µM (active)
same,Kd,"protein: Walker B/D-loop D645N, D651A double mutant rat TAP1-NBD, PDB entry 4k8o",170 µM (active)
